Screens deposited in PubChem BioAssay by several laboratories.
KLF5 inh: kruppel-like factor 5 inhibition; inhibition, % at 5 µM; DLD-1 KLF5 promoter-luciferase reporter, luminescence; 290,000 compounds, 0.23% hits; AID 1700;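 active = inhibition above a per-plate limit of that plate's mean compound inhibition plus 3 SD, cut at about 60% in these data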;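 also: higher means less KLF5 promoter-driven luciferase light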
aSyn UTR inh: 5' untranslated region of α-synuclein, MLPCN primary screen; alpha-synuclein 5'UTR reporter, inhibitor activity; inhibition, % (tested at 7.5 µM); 300,000 compounds, 0.82% hits; in the data active = inhibition above about 60%;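 also: H4 neuroglioblastoma cells stably carrying SNCA 5'UTR luciferase fusion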
Ba/F3 V617F tox: reduce viability of Ba/F3 cells dependent on JAK2V617F | Ba/F3 EpoR-JAK2V617F viability, ATP luminescence | 220,000 compounds, 1.1% hits | inhibition, % at 5.6 µM;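 active = inhibition above the campaign mean plus 3 SD over all tested compounds, cut at about 24% in these data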;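 also: cytokine-independent growth of Ba/F3 cells driven by EpoR plus mutant JAK2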
APP 5UTR inh: APP translation inhibition | SH-SY5Y APP 5'UTR-luciferase reporter, luminescence | inhibition, % at 2 µM | 190,000 compounds, 0.82% hits;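 active = inhibition above a set limit, derived from the sample mean plus 3 SD, cut at about 45% in these data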
IEC-6 tox: IEC-6 cytotoxicity, counter-screen for KLF5 inhibitors | 290,000 compounds, 0.78% hits | luminescence viability | inhibition, % at 5 µM; in the data active = inhibition above about 22%
BaF3 parental: reduces parental Ba/F3 cell viability, JAK2V617F counter-screen. CellTiter-Glo ATP luminescence. inhibition, % at 5.6 µM. 220,000 compounds, 1.1% hits. AID 1486;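 active = inhibition above a per-campaign cutoff, the mean inhibition of all tested compounds plus 3 SD, cut at about 27% in these data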
A number is an active result. Sampled rows, rich in hits. Any-hit rate of the full collection: about 2.1%.

Screening COc1cc(/C=N/NC(=O)c2ccccc2O)ccc1OC(=O)CC1SC(=O)NC1=O (stereo unspecified) returned KLF5 inh inactive, aSyn UTR inh inactive, Ba/F3 V617F tox inactive, IEC-6 tox inactive and BaF3 parental inactive.
For O=[N+]([O-])c1cc(CN2CCCC2)c2cccnc2c1O the results were KLF5 inh inactive, Ba/F3 V617F tox inactive, APP 5UTR inh inactive, IEC-6 tox inactive and BaF3 parental inactive.
Screening CCN1CCCC1CNC(=O)c1ccc2c(c1)NC(=O)/C(=C\c1ccc(C)cc1)S2 (stereo unspecified) returned KLF5 inh inactive, aSyn UTR inh 74 and IEC-6 tox inactive.
Screening C/C(=N\NC(=O)c1cc(-c2cccs2)nc2ccccc12)c1ccccn1 returned KLF5 inh inactive, aSyn UTR inh 79, Ba/F3 V617F tox inactive, APP 5UTR inh 71, IEC-6 tox inactive and BaF3 parental inactive.
`COc1ccc(/C=C2\SC(=S)N(CCCC(=O)N3CCCCC3CCO)C2=O)cc1` (stereo unspecified) gave KLF5 inh inactive, aSyn UTR inh 67.9 and IEC-6 tox inactive.
Screening O=C(N/N=C/c1ccc(O)c(O)c1)c1ccc(CSc2cccc3cccnc23)cc1 returned KLF5 inh inactive, aSyn UTR inh inactive, Ba/F3 V617F tox 62, APP 5UTR inh inactive, IEC-6 tox inactive and BaF3 parental 27.
`COC(=O)c1sccc1NC(=O)c1c(-c2ccccc2)noc1C` gave KLF5 inh inactive, aSyn UTR inh inactive, Ba/F3 V617F tox inactive, APP 5UTR inh inactive, IEC-6 tox inactive and BaF3 parental inactive.
For O=C(COc1ccccc1[N+](=O)[O-])N/N=C/C=C/c1ccco1 the results were KLF5 inh inactive, aSyn UTR inh inactive, Ba/F3 V617F tox inactive, APP 5UTR inh inactive, IEC-6 tox inactive and BaF3 parental 95.
Screening O=C(Nc1nc2ccc(F)cc2s1)c1ccccn1 returned KLF5 inh inactive, aSyn UTR inh 102, Ba/F3 V617F tox inactive, APP 5UTR inh inactive, IEC-6 tox 71 and BaF3 parental inactive.
For CCOc1ccc(/C=C2\SC(=S)N(CCC(=O)O)C2=O)cc1 the results were KLF5 inh inactive, aSyn UTR inh 115, Ba/F3 V617F tox inactive, IEC-6 tox inactive and BaF3 parental inactive.
For CC(C)(C)NC(=O)C(c1cccs1)N(Cc1ccc(F)cc1)C(=O)c1csnn1 (stereo unspecified) the results were KLF5 inh inactive, aSyn UTR inh inactive, Ba/F3 V617F tox inactive, APP 5UTR inh inactive, IEC-6 tox inactive and BaF3 parental inactive.
For COc1ccc(CCNCC(O)Cn2c3ccccc3c3ccccc32)cc1OC (stereo unspecified) the results were KLF5 inh inactive, aSyn UTR inh 120, Ba/F3 V617F tox inactive, APP 5UTR inh inactive, IEC-6 tox inactive and BaF3 parental inactive.
O=C(CCS(=O)(=O)c1cc2c(cc1Cl)NC(=O)CO2)NCc1ccc(F)cc1 was read as KLF5 inh inactive, aSyn UTR inh inactive and IEC-6 tox inactive.
For COc1cc(NC(=O)N2CCNC2=O)cc(C(=O)Nc2cccc(C(F)(F)F)c2)c1 the results were aSyn UTR inh 68.
Screening CC1=NN(C(N)=S)C(=O)C1N=Nc1ccc(O)cc1 (stereo unspecified) returned KLF5 inh inactive, aSyn UTR inh inactive, Ba/F3 V617F tox 37, APP 5UTR inh inactive, IEC-6 tox inactive and BaF3 parental 58.
`Cc1sc2nc(CN(Cc3cccs3)C(=O)C3CC3)[nH]c(=O)c2c1C` gave KLF5 inh inactive, aSyn UTR inh inactive, Ba/F3 V617F tox inactive, APP 5UTR inh inactive, IEC-6 tox inactive and BaF3 parental 86.
`CC1=NN(c2nc(-c3ccc(C)cc3)cs2)C(=O)C1N=Nc1ccc(C(N)=O)cc1` (stereo unspecified) gave KLF5 inh inactive, aSyn UTR inh 86.5, Ba/F3 V617F tox inactive, APP 5UTR inh inactive, IEC-6 tox inactive and BaF3 parental inactive.
`CCN1/C(=C\C(=S)Nc2ccccc2)Sc2ccccc21` gave KLF5 inh inactive, aSyn UTR inh inactive, Ba/F3 V617F tox inactive, APP 5UTR inh inactive, IEC-6 tox inactive and BaF3 parental inactive.
Screening O=C(CSc1nc2ccccc2s1)c1ccc(O)cc1O returned KLF5 inh inactive, aSyn UTR inh inactive and IEC-6 tox inactive.
`CCOC(=O)C1=C(N)n2c(s/c(=C\c3ccncc3)c2=O)=C(C(=O)OCC)C1c1ccncc1` (stereo unspecified) gave KLF5 inh inactive, aSyn UTR inh inactive, Ba/F3 V617F tox inactive, APP 5UTR inh inactive, IEC-6 tox inactive and BaF3 parental inactive.
`Cn1nnnc1Sc1ncnc2scc(-c3ccc(F)cc3)c12` gave KLF5 inh inactive, aSyn UTR inh inactive, Ba/F3 V617F tox 27, APP 5UTR inh inactive, IEC-6 tox 31 and BaF3 parental inactive.
`C#CC[N+](CC)(CC)CC#Cc1cccc(Cl)c1` gave KLF5 inh inactive, aSyn UTR inh inactive, Ba/F3 V617F tox 73, APP 5UTR inh inactive, IEC-6 tox inactive and BaF3 parental 66.
Screening CCOC(=O)c1c(C)[nH]c(C(=O)N/N=C\c2ccccc2O)c1C returned KLF5 inh inactive, aSyn UTR inh 86.8, Ba/F3 V617F tox inactive, APP 5UTR inh 66.9, IEC-6 tox inactive and BaF3 parental inactive.
For CCCCC(=NCCc1c(C)[nH]c2ccccc12)C1=C(O)CC(c2ccccc2)CC1=O (stereo unspecified) the results were KLF5 inh inactive, aSyn UTR inh inactive, Ba/F3 V617F tox inactive, APP 5UTR inh inactive, IEC-6 tox inactive and BaF3 parental inactive.
Screening CC(=O)c1ccc(NS(=O)(=O)c2ccc(-c3cnc(C4CC4)o3)cc2)cc1 returned KLF5 inh inactive, aSyn UTR inh inactive and IEC-6 tox inactive.
`Cc1cc(NC(=O)Nc2ccc(Cl)c(Cl)c2)no1` gave aSyn UTR inh inactive.
Screening CCCCn1c(=N)n(CC(O)COc2ccccc2)c2ccccc21 (stereo unspecified) returned KLF5 inh inactive, aSyn UTR inh inactive, Ba/F3 V617F tox inactive, APP 5UTR inh inactive, IEC-6 tox inactive and BaF3 parental inactive.
Screening COc1cc2c(cc1OC)CN(C(C)C(=O)N1CCc3ccccc31)CC2 (stereo unspecified) returned KLF5 inh inactive, aSyn UTR inh inactive, Ba/F3 V617F tox inactive, APP 5UTR inh inactive, IEC-6 tox inactive and BaF3 parental inactive.
`CCN(CC(=O)Nc1ccccc1OC)CC(=O)Nc1ccccc1-c1ccccc1` gave KLF5 inh inactive, Ba/F3 V617F tox inactive, APP 5UTR inh inactive, IEC-6 tox 24.3 and BaF3 parental inactive.
`Cc1ccc(C(=O)NNC(=O)CCCN2C(=O)/C(=C/c3ccccc3Cl)SC2=S)cc1` gave KLF5 inh inactive, aSyn UTR inh 68.5, Ba/F3 V617F tox inactive, APP 5UTR inh inactive, IEC-6 tox inactive and BaF3 parental inactive.
`O=C(Nc1ccc2c(c1)OCO2)c1noc2c1CCCC2` gave KLF5 inh inactive, aSyn UTR inh inactive and IEC-6 tox inactive.
`COc1ccc2nc(C)cc(N/N=C/c3cccc(OC)c3O)c2c1` gave KLF5 inh inactive, aSyn UTR inh 99.8 and IEC-6 tox inactive.
`O=c1c2ccccc2oc2cc(C#CC3(O)CCCCC3)ccc12` gave aSyn UTR inh 77.3.
`CN(CC1CCOCC1)C(=O)CC1C(=O)NCCN1Cc1cccc(C(F)(F)F)c1` (stereo unspecified) gave KLF5 inh inactive, aSyn UTR inh inactive and IEC-6 tox inactive.
